Measurements published in PubChem BioAssay AID434936 (National Center for Advancing Translational Sciences (NCATS), 2010).
“And” between values parts separate entries of the source, which are not always exact repeats. Equal values may be shown once. Results filed as inconclusive are left out. The source made the active and inactive calls. The call rests on the fitted dose curve; in most records, active means well fitted curve in either direction with a large enough effect; inconclusive means small, poorly fitted or top-dose-only effect; inactive means flat fitted curve, though single readings scatter.

These compounds were tested against Neuropeptide S receptor (Homo sapiens) (UniProt Q6W5P4) (assay: Confirmation Concentration-Response Assay for Antagonists of the Neuropeptide S Receptor: Robust Characterization of cAMP Signal Transduction). Conditions: CHO-NPSR cells, NPS-stimulated cAMP TR-FRET; series mostly up to 50.7 µM.
From the text: NIH Chemical Genomics Center [NCGC] NIH Molecular Libraries Probe Production centers Network [MLPCN] MLPCN Grant: X01-DA026210-01 Assay Submitter (PI): Heilig, Markus Alexander NCGC Assay Overview: Neuropeptide S receptor (NPSR), previously known as GPR154, is a recently de-orphanized G protein coupled receptor. Its endogenous ligand is the 20 amino acids peptide Neuropeptide S (NPS). […] NPS and its receptor are found in various tissues. Specifically they are highly expressed in brain areas that have been implicated in modulation of arousal, stress and anxiety. Central administration of NPS in mice produces an unusual profile of activity by inducing wakefulness and arousal, while at the same time suppressing anxiety. Therefore, NPSR may represent a novel drug target for the treatment of sleep and anxiety disorders. To identify NPSR antagonists, we developed a cell-based cAMP assay. NPS can stimulate the production of cAMP in Chinese hamster ovary cells stably expressing NPS receptor. This change in intracellular cAMP level can be detected by a homogeneous LANCE cAMP assay based on the TR-FRET (time resolved fluorescence resonance energy transfer) between a europium-labeled cAMP tracer complex and a cAMP-specific antibody labeled with Alexa Fluor 647. The europium-labeled cAMP tracer complex is formed by the tight interaction between Biotin-cAMP (b-cAMP) and streptavidin labeled with Europium-W8044 chelate (Eu-SA). Light pulse at 320 nm excites the europium of the cAMP tracer and the energy emitted is transferred to the Alexa molecule bound to the cAMP antibody, generating a TR-FRET signal at 665 nm. Residual energy from the europium will produce a light at 620 nm. The native unlabeled cAMP from cell lysates competes with the europium-cAMP tracer for antibody binding and reversely reduces the emission signal of Alexa by interrupting FRET between the two labeled molecules. Both emission signals from the FRET donor (620 nm) and the acceptor (665 nm) can be detected by a plate reader in the TRF mode. Expression of result in fluorescence ratio (665 nm/620 nm) helps to normalize differences due to cell density and reagent dispensing. This assay was successfully optimized to a 1536-well plate format. Select compounds from the primary screen (AID 1461) were chosen for confirmation based on potency, efficacy, SAR, and activity across other assays in PubChem and at NCGC. Other compounds are analogs of active compounds from the primary screen. This particular assay uses a high density of sampling across concentration-response space to establish more confidence estimates of potency.
NCGC Assay Protocol Summary: A Chinese hamster ovary (CHO) cell line stably expressing the NPS receptor (CHO-NPSR) was obtained from Dr. Heilig lab at NIAAA and maintained in F-12 Kaighn's media (Invitrogen, Carlsbad, CA, 21127) supplemented with 10 % FBS, 100 units/ml penicillin, 100 ug/ml streptomycin and 250 ug/ml geneticin at 37C, 5% CO2 in a humidified atmosphere. Before the assay, aliquots of cells were frozen and stored at -135C. The assay was performed in 1536-well format. Data are reported for both the ratio of the two emission wavelengths, and also for the component 'donor' channel, Em2=620. […] IC50 values were determined from concentration-response data modeled with the standard Hill equation. NPS 1536-well assay protocol: (1) Fresh or frozen CHO-NPSR cells were suspended in F-12 Kaighn's media supplemented with 10 % FBS, 100 units/ml penicillin and 100 ug/ml streptomycin. Cells were plated at 4 ul/well (1200 cells) to white, tissue culture treated 1536-well plates, and then cultured at 37C, 5 % CO2 for 16 to 30 hours. (2) Add 23 nl/well of compound in DMSO solution. The final titration for each compound was between 0.6 nM and 46 uM. […]

Chain of Neuropeptide S receptor (Homo sapiens) (Q6W5P4 whole entry, looked up): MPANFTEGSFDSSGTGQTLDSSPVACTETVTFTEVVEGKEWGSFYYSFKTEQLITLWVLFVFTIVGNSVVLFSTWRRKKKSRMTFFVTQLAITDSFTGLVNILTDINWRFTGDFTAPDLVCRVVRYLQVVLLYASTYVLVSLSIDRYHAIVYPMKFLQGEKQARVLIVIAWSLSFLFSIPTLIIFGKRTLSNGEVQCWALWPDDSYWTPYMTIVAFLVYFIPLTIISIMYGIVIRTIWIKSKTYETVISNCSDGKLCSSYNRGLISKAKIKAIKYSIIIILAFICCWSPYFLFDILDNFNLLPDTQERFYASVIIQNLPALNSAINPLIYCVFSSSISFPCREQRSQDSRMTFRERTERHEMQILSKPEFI

Question: For `COc1cccc(C2c3c(ncn(-c4ccccc4C)c3=N)Oc3ccc4ccccc4c32)c1` (stereo not given), which Potency is on record?
Answer: The Potency was 6.88 µM (active).

Question: `COc1cccc(C2c3c(ncn(-c4ccc(C#N)cc4)c3=N)Oc3ccc4ccccc4c32)c1` (stereo not given) was tested. Which Potency did it give?
Answer: The Potency was 12.2 µM (active).

Question: For `COc1cccc(C2c3c(ncn(-c4ccccc4)c3=N)Oc3ccc4ccccc4c32)c1` (stereo not given), which Potency is on record?
Answer: Its Potency is 8.67 µM (active) and 1.54 µM (active).

Question: For `COc1ccc(C2c3c(ncn(CCc4ccccc4)c3=N)Oc3ccc4ccccc4c32)cc1OC` (stereo not given), which Potency is on record?
Answer: Its Potency is 27.4 µM (active).

Question: How did the Potency turn out when `COc1cccc(C2c3c(ncn(-c4ccc(F)cc4)c3=N)Oc3ccc4ccccc4c32)c1` (stereo not given) was run?
Answer: The Potency was 12.2 µM (active).

Question: How did the Potency turn out when `COc1cccc(C2c3c(ncn(-c4cccc(OC)c4)c3=N)Oc3ccc4ccccc4c32)c1` (stereo not given) was run?
Answer: The Potency was 6.88 µM (active).

Question: For `O=C(NCc1ccccc1)Nc1ncnc2c1C(c1ccccc1)c1c(ccc3ccccc13)O2` (stereo not given), which Potency is on record?
Answer: Its Potency is 30.7 µM (active).

Question: Which Potency does the source give for `COc1cccc(C2c3c(ncn(CCN4CCOCC4)c3=N)Oc3ccc4ccccc4c32)c1` (stereo not given) here?
Answer: The Potency was 12.2 µM (active).

Question: `COc1cccc(C2c3c(ncn(-c4ccccn4)c3=N)Oc3ccc4ccccc4c32)c1` (stereo not given) was tested. Which Potency did it give?
Answer: The Potency was 17.3 µM (active).

Question: Which Potency does the source give for `N=c1c2c(ncn1-c1ccccc1)Oc1ccc3ccccc3c1C2c1ccc2c(c1)CCO2` (stereo not given) here?
Answer: The Potency was 2.18 µM (active).

Question: `COc1cccc(C2c3c(ncn(-c4ccc(C)cc4)c3=N)Oc3ccc4ccccc4c32)c1` (stereo not given) was tested. Which Potency did it give?
Answer: The Potency was 8.67 µM (active).

Question: For `Cc1nc2ccccn2c1P(=O)(c1ccccc1)c1ccccc1`, which Potency is on record?
Answer: Its Potency is “inactive”.

Question: Which Potency does the source give for `CCOC(=O)c1ccc(-n2cnc3c(c2=N)C(c2cccc(OC)c2)c2c(ccc4ccccc24)O3)cc1` (stereo not given) here?
Answer: Its Potency is 10.9 µM (active).

Question: For `N#CC1=C(NC=NCc2ccccc2)Oc2ccc3ccccc3c2C1c1ccccc1` (stereo not given), which Potency is on record?
Answer: Its Potency is 1.37 µM (active).

Question: Which Potency does the source give for `COc1cccc(C2c3c(ncn(-c4ccc(Br)cc4)c3=N)Oc3ccc4ccccc4c32)c1` (stereo not given) here?
Answer: Its Potency is 12.2 µM (active).

Question: `COc1cccc(C2c3c(ncn(-c4cccc(F)c4)c3=N)Oc3ccc4ccccc4c32)c1` (stereo not given) was tested. Which Potency did it give?
Answer: The Potency was 3.87 µM (active).

Question: With `COc1cccc(C2c3c(ncn(-c4cccc(C)c4)c3=N)Oc3ccc4ccccc4c32)c1` (stereo not given) as the compound, how does the Potency read?
Answer: The Potency was 9.72 µM (active).

Question: With `S=P(c1ccccc1)(c1ccccc1)c1c[n+](C/C=C/c2ccccc2)c2ccccn12` as the compound, how does the Potency read?
Answer: The Potency was 0.56 µM (active).

Question: For `COc1ccc(C2c3c(ncn(CCCc4ccccc4)c3=N)Oc3ccc4ccccc4c32)cc1OC` (stereo not given), which Potency is on record?
Answer: The Potency was 27.4 µM (active).

Question: How did the Potency turn out when `CCC(C)(CCN1CCOCC1)N(Cc1cc2ccccc2n(C)c1=O)C(=O)C1CCCCC1` (stereo not given) was run?
Answer: The Potency was 0.0546 µM (active).

Question: `COc1cccc(C2c3c(ncn(-c4ccc(C(C)(C)C)cc4)c3=N)Oc3ccc4ccccc4c32)c1` (stereo not given) was tested. Which Potency did it give?
Answer: Its Potency is 12.2 µM (active).

Question: `O=C(c1ccccc1)N(C(=O)c1ccccc1)c1ncnc2c1C(c1ccccc1)c1c(ccc3ccccc13)O2` (stereo not given) was tested. Which Potency did it give?
Answer: Its Potency is 1.54 µM (active).

Question: With `N=c1c2c(ccn1CCc1ccccc1)Oc1ccc3ccccc3c1C2c1ccccc1` (stereo not given) as the compound, how does the Potency read?
Answer: Its Potency is 3.87 µM (active).

Question: With `COc1cccc(C2c3c(ncn(-c4ccccc4C(C)(C)C)c3=N)Oc3ccc4ccccc4c32)c1` (stereo not given) as the compound, how does the Potency read?
Answer: Its Potency is 12.2 µM (active).

Question: `N=c1c2c(ccn1-c1ccccc1)Oc1ccc3ccccc3c1C2c1ccccc1` (stereo not given) was tested. Which Potency did it give?
Answer: The Potency was 1.09 µM (active).

Question: For `COc1cccc(C2c3c(ncn(-c4ccncc4)c3=N)Oc3ccc4ccccc4c32)c1` (stereo not given), which Potency is on record?
Answer: Its Potency is 13.7 µM (active).

Question: How did the Potency turn out when `COc1cccc(C2c3c(ncn(-c4ccccc4SC)c3=N)Oc3ccc4ccccc4c32)c1` (stereo not given) was run?
Answer: The Potency was 4.87 µM (active).

Question: With `Fc1ccc(-c2c(P(=S)(c3ccccc3)c3ccccc3)n3ccccc3[n+]2C/C=C/c2ccccc2)cc1` as the compound, how does the Potency read?
Answer: Its Potency is 0.471 µM (active).

Question: Which Potency does the source give for `COc1cccc(C2c3c(ncn(Cc4cccs4)c3=N)Oc3ccc4ccccc4c32)c1` (stereo not given) here?
Answer: The Potency was 12.2 µM (active).

Question: `Nc1ncnc2c1C(c1ccccc1)c1c(ccc3ccccc13)O2` (stereo not given) was tested. Which Potency did it give?
Answer: The Potency was 6.88 µM (active).

Question: `N=c1c2c(ncn1-c1ccccc1)Oc1ccc3ccccc3c1C2c1ccc2c(c1)OCO2` (stereo not given) was tested. Which Potency did it give?
Answer: The Potency was 3.07 µM (active).

Question: Which Potency does the source give for `COc1cccc(C2C(C#N)=C(NC(=O)CCc3ccccc3)Oc3ccc4ccccc4c32)c1` (stereo not given) here?
Answer: Its Potency is “inactive”.

Question: Which Potency does the source give for `COc1ccc(C2c3c(nc(Cc4ccccc4)[nH]c3=O)Oc3ccc4ccccc4c32)cc1OC` (stereo not given) here?
Answer: The Potency was “inactive”.

Question: For `COc1ccc(C2c3c(ncn(CCN4CCOCC4)c3=N)Oc3ccc4ccccc4c32)cc1OC` (stereo not given), which Potency is on record?
Answer: The Potency was 2.74 µM (active).

Question: Which Potency does the source give for `COc1ccccc1C1c2c(ncn(-c3ccccc3)c2=N)Oc2ccc3ccccc3c21` (stereo not given) here?
Answer: The Potency was 4.34 µM (active).

Question: Which Potency does the source give for `COc1ccc(C2c3c(ncn(Cc4ccccc4)c3=N)Oc3ccc4ccccc4c32)cc1OC` (stereo not given) here?
Answer: The Potency was 13.7 µM (active).

Question: `Cc1nc2ccccn2c1C(O)(c1ccccc1)c1ccccc1` was tested. Which Potency did it give?
Answer: The Potency was “inactive”.

Question: For `COc1ccc2c(c1)Oc1ncn(CCN3CCOCC3)c(=N)c1C2c1ccc(OC)c(OC)c1` (stereo not given), which Potency is on record?
Answer: Its Potency is 13.7 µM (active).

Question: How did the Potency turn out when `CCOc1ccc(C2c3c(ncn(-c4ccccc4)c3=N)Oc3ccc4ccccc4c32)cc1OCC` (stereo not given) was run?
Answer: The Potency was 3.45 µM (active).

Question: With `CC(C)(C)OC(=O)Nc1ncnc2c1C(c1ccccc1)c1c(ccc3ccccc13)O2` (stereo not given) as the compound, how does the Potency read?
Answer: Its Potency is 10.9 µM (active).
